ELG1 genotox: inducers of genotoxicity in HEK293T ELG1-luciferase cells. 330,000 tested, 1.3% active. AID 504466. HEK293T ELG1-luciferase reporter, luminescence, 16 h. Potency, µM (highest dose often 46 µM), for inactives: at the highest dose activity change, positive = activation, usual class: activators; further: % of control where 0% means no effect; nearly all actives have a fitted effect of over 60% in size
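ELG1-luciferase HEK293T cells, 2,000/well; compound pinned in; 16 hr, 37 °C, 5% CO2; ONE-Glo, 30 min RT; luminescence on CCD imager.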
SMN2 splice up: SMN2 splice variant enhancement | AID 1458 | Potency, µM (series often up to 46.1 µM), for inactives: top-dose activity change, positive = activation, most hits filed as activators | 210,000 tested, 2.8% active | HEK293 SMN2-luciferase splicing reporter, luminescence, 30-36 h; further: % of control where 0% means no effect; nearly all actives have a fitted effect of over 55% in size
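qHTS luciferase splicing reporter: luminescence rises when SMN2 exon 7 is included in transfected HEK293 cells. Compound exposure lasted 30-36 h at 37C, with 4.5 mM final sodium butyrate as control, followed by a ONE-Glo read.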
NPC1 prom act: NPC1 promoter activation; 320,000 tested, 2.4% active; Huh7 NPC1 promoter luciferase reporter, 24 h; Potency, µM (highest dose often 9.22 µM), without a hit: top-dose activation, hits mostly activators; AID 485313; further: % of control where 0% means no effect; nearly all actives have a fitted effect of over 60% in size
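Quantitative HTS used a cell-based reporter: Huh7 cells stably bearing the NPC1 promoter upstream of luciferase were treated with compounds for 24 h, and promoter activation was read as luminescence.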
FLuc modulator: counter-screen for miR-21 project: firefly luciferase inhibitors or activators; P08659; purified FLuc, Km substrates, luminescence inhibition; Potency, µM (highest dose often 57.5 µM), without a hit: at the top dose activity change, negative = inhibition, hits mostly inhibitors; 360,000 tested, 6.9% active; AID 588342;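 further: plate controls were vehicle for no effect and reference inhibitor for full effect; nearly all actives have a fitted effect of over 55% in size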
Target sequence (P08659 whole entry, looked up): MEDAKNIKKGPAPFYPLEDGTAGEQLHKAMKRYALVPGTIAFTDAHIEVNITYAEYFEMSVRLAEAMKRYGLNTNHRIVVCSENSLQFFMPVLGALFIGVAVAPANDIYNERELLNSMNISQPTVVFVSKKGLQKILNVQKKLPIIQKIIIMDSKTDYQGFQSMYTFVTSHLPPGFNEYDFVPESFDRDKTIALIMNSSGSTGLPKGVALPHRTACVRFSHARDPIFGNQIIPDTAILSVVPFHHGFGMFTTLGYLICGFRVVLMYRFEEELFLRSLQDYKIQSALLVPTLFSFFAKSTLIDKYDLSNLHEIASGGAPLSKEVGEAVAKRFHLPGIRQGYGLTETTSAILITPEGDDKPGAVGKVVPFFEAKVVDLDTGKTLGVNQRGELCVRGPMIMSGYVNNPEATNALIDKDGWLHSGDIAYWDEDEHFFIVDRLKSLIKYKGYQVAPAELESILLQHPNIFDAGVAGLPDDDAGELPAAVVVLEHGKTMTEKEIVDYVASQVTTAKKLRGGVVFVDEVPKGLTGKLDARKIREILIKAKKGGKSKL
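Purified P. pyralis luciferase, 10 nM final, with Km-level 10 uM D-luciferin and 10 uM ATP in 50 mM Tris acetate pH 7.5, 10 mM Mg acetate, 0.01% Tween-20, 0.05% BSA; 6-point qHTS titration about 60 µM downward; luminescence read.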
Rab9 promoter act: Rab9 promoter activation; Potency, µM (highest dose often 9.22 µM), inactives show at the top dose activation, negative = inhibition, actives largely listed as activators; Huh7 Rab9 promoter-luciferase reporter, luminescence, 24 h; AID 485297; 320,000 tested, 2.8% active; further: % of control where 0% means no effect; nearly all actives have a fitted effect of over 60% in size
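Huh7 reporter line, Rab9 promoter upstream of luciferase. Compound exposure 24 h at 37 °C in reduced-serum medium with 10% FBS. Read-out: luminescence.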
Luc counter: counter-screen: inhibitors of Kinase-Glo firefly luciferase; Kinase-Glo luciferase, ATP luminescence, 8 min; Potency, µM (titrated, usually from 38.3 µM), for inactives: at the top dose activity change, negative = inhibition, actives largely listed as inhibitors; 200,000 tested, 0.28% active; AID 1379; further: on the % scale 0 is the no-effect control and ±100 the full control effect; nearly all actives have a fitted effect of over 60% in size
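Inhibition of Kinase-Glo luciferase light generation was assessed at 10 uM ATP in pH 7.2 imidazole buffer, with luminescence measured after eight minutes at ambient temperature.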
An asterisk follows results filed as active; ? = inconclusive; nt = no result given; [ ] = remark or other dose. An excerpt weighted towards active compounds, which were near 7.5% of everything screened. The call rests on the fitted dose curve; in most records, active means well fitted curve in the direction sought with a large enough effect; inconclusive means small, poorly fitted or top-dose-only effect, or another doubt; inactive means no such curve, though single readings can be large; an effect the other way counts as inactive or inconclusive. Potency means the concentration at half of the fitted maximal effect.

SMILES	ELG1 genotox	SMN2 splice up	NPC1 prom act	FLuc modulator	Rab9 promoter act	Luc counter
CSc1c(-c2ccccn2)c(N)nn1C(=O)C1CC1	-0.3%	nt	-0.2%	19µM*	0.1%	nt
O=S(=O)(c1ccc(-n2cnnn2)cc1)N1CCN(c2cccc(C(F)(F)F)c2)CC1	nt	8.6%	nt	-4.1%	nt	nt
CCOc1ccc(NC(=O)n2ncc3c(C)cccc32)cc1	?	nt	0.447µM*	1.35µM*	1.41µM*	nt
N#Cc1nc(-c2ccccc2F)oc1NCc1ccccc1	5.8%	8.7%	-3.0%	-16.2%	-8.0%	-2.6%
CCOc1ccc(/C=N/NC(=O)Nc2ccccc2)cc1	7.3µM*	5.01µM*	?	3.01µM*	2.24µM*	-8.1%
CCCN(CCC)CC(O)Cn1cc(/C=C/C(=O)c2ccc(OC)cc2)c2ccccc21 (stereo unspecified)	nt	-6.5%	nt	-18.8%	nt	nt
CN1CCN(NC(=O)c2ccc(Br)c(S(=O)(=O)N3CCOCC3)c2)CC1	0.9%	-1.3%	-2.5%	-1.1%	-7.9%	2.2%
CCC(=O)NC(=S)Nc1ccc(-c2nc3ccccc3s2)cc1	?	5.01µM*	0.447µM*	0.757µM*	1.58µM*	-0.7%
COc1ccc(OCc2cccc(C(=O)Nc3ccc(CN4CCCCC4)cc3)c2)cc1	?	1.78µM*	1.12µM*	12µM*	0.891µM*	-4.8%
O=C(c1cc2cc(Cl)ccc2o1)N1CCCC1	?	nt	22.6%	?	19.8%	nt
CSc1ccc(CNC(=O)Cc2csc3ccccc23)cc1	nt	3.7%	nt	-13.2%	nt	nt
Cn1c(NC(=O)c2ccccc2NC(=O)C(C)(C)C)nc2ccccc21	-41.0%	-2.3%	-4.2%	26.9µM*	-1.6%	2.9%
COc1ccc2cc(C(=O)/C=C/c3cc(OC)c(O)c(OC)c3)ccc2c1	-36.6%	nt	?	1.9µM*	-1.1%	nt
Cc1ccc(-n2ncc3c(NCCCN(C)C)ncnc32)cc1Cl	nt	nt	nt	13.5µM*	nt	nt
CCn1ccc2c(OCC(=O)Nc3ccc(OC)cc3OC)cccc2c1=O	nt	nt	nt	-4.6%	nt	nt
CC(C)c1cccc(C(C)C)c1NS(=O)(=O)c1cccs1	nt	1.3%	nt	-2.2%	nt	nt
COc1cccc(-c2nc(SC(C(C)=O)C(=O)N(C)C)c3c(=O)n(C)c(=O)n(C)c3n2)c1 (stereo unspecified)	nt	nt	nt	0.0%	nt	nt
CC(=O)N1CCC(N(Cc2ccco2)C(=O)Nc2ccc(C)c(Cl)c2)CC1	nt	nt	nt	0.6%	nt	nt
CCC1CCc2c(sc(NC(=O)c3ccoc3C)c2C(N)=O)C1 (stereo unspecified)	?	?	-3.3%	6.75µM*	21.1%	2.6%
Cc1ccc(COc2ccc(C)nc2[N+](=O)[O-])cc1	3.66µM*	nt	0.794µM*	2.39µM*	0.708µM*	nt
C/C(=N/S(=O)(=O)c1ccc(Cl)c(Cl)c1)OCC(C)(C)C	nt	-2.1%[9.22 µM]	nt	nt	nt	-1.1%[7.66 µM]
COc1ccc(CNC(=O)Cn2nc(N3CCN(c4ccccc4)CC3)ccc2=O)c(OC)c1	nt	nt	nt	-1.4%	nt	nt
CC(Nc1oc(-c2ccccc2)nc1-c1cccc2ccccc12)c1ccccc1 (stereo unspecified)	nt	13.9%	nt	nt	nt	-3.4%
O=C(O)COc1ccc(-c2nccc(-c3ccccn3)n2)cc1	-3.1%	-17.8%	-0.4%	3.38µM*	-2.2%	-18.7%
COc1ccc(C(=O)O)cc1S(=O)(=O)Nc1cccc(C(F)(F)F)c1	-1.2%	8.5%	-2.2%	0.5%	-6.4%	2.7%
SMILES	ELG1 genotox	SMN2 splice up	NPC1 prom act	FLuc modulator	Rab9 promoter act	Luc counter
Cc1ccc(C(CCNC(C)c2cccs2)c2ccco2)cc1 (stereo unspecified)	-4.8%	nt	0.5%	-1.8%	-1.7%	nt
COc1ccc(Cl)cc1NC(=O)C1CCN(S(=O)(=O)c2ccc3c(c2)CCCN3C(=O)C2CCC2)CC1	nt	nt	nt	1.7%	nt	nt
O=C(Nc1ccc(-c2ccc([N+](=O)[O-])cc2)cc1)c1ccccc1F	6.6%	?	14.1%	-0.4%	12.7%	-0.8%
O=C(Nc1ccc(F)cc1)c1ccc(CSc2ccccc2)o1	6.7%	-4.2%	-1.2%	15.1µM*	0.7%	-0.9%
O=C(NCc1ccccc1)c1noc2c1CCCC2	?	nt	20.1%	-18.4%	21.4%	-0.3%
Cc1cccc(C(=O)N=c2sccn2C)c1[N+](=O)[O-]	10.3µM*	nt	2.82µM*	15.1µM*	?	nt
O=c1c(-c2cc3ccccc3o2)[n+]([O-])c2ccccc2n1OCc1ccccn1	?	?	?	12µM*	?	-14.9%
C(=N\Nc1nc2ccccc2s1)/c1ccc2c(c1)OCO2	?	1µM*	3.98µM*	0.757µM*	1.26µM*	-2.1%
O=C(Nc1ccc(N2CCOCC2)cc1)c1c(F)cccc1Cl	18.7%	-0.2%	-1.9%	-2.0%	1.8%	-2.3%
CCc1cc(=O)oc2cc(OC(=O)c3ccco3)ccc12	0.9%	nt	2.3%	-8.8%	0.3%	nt
CC1CCc2sc(C(=O)NC(C)C3CCCO3)cc2C1 (stereo unspecified)	?	nt	?	10.7µM*	?	nt
CC(=O)c1c(C)[nH]c(C(=O)COC(=O)CCSc2ccccc2)c1C	0.4%	-12.9%	-0.7%	3.7%	-0.6%	3.0%
O=C(NC(=S)NNC(=O)c1cc2ccccc2cc1O)c1ccco1	3.4%	-4.0%	13.4%	16.9µM*	0.2%	0.3%
COc1ccc(OCC(=O)Nc2ccc3c(c2)OCO3)cc1	21.9%	nt	10.5%	?	14.4%	nt
c1ccc(-c2ncc3c(ccc4ccccc43)n2)cc1	0.651µM*	0.501µM*	3.98µM*	0.0849µM*	0.794µM*	-24.9%
CCCn1c(SCc2nc3ccccc3s2)n[nH]c1=O	18.3µM*	?	19.9%	5.36µM*	3.55µM*	-13.0%
O=C(O)/C=C/c1cn(-c2ccccc2)nc1-c1cc2ccccc2o1	4.0%	nt	-1.9%	15.1µM*	0.3%	nt
Cc1cc(C)nc(N/N=C/c2cccc(Cl)c2)n1	13.2%	?	10.4%	?	26.6%	-2.0%
Cc1c(C(=O)O)oc2c1-c1nn(Cc3ccccc3Cl)cc1CC2	nt	-3.9%	nt	?	nt	nt
Cc1ccc(-c2nc(N3CCCC(C)C3)c3ccccc3n2)cc1 (stereo unspecified)	nt	-2.4%	nt	6.0%	nt	nt
Oc1ccc(Nc2ncnc3c2oc2ccccc23)cc1	?	nt	?	15.1µM*	?	nt
